Potency data for 50 compounds are collected here from PubChem BioAssay AID504339 (National Center for Advancing Translational Sciences (NCATS), 2011).

SMILES strings stand for the structures. Screen size: about 390,000 compounds; about 17,000 (4.4%) were called active. Inconclusive results (about 8%) are left out. Calls follow the shape of the dose curve; as a rule, active = well fitted inhibition curve with a large enough effect; inconclusive = small, poorly fitted or top-dose-only effect; inactive = no such curve, though single readings can be large or run the other way. The list comes from a sample in which actives are over-represented; it also holds similar structures and randomly drawn compounds. Entries that show only a call come without a potency.
Potency is read from the fitted curve at half-maximal effect.

Sequence of Lysine-specific demethylase 4A (Homo sapiens) (O75164 whole entry, looked up, the tested form may be a part): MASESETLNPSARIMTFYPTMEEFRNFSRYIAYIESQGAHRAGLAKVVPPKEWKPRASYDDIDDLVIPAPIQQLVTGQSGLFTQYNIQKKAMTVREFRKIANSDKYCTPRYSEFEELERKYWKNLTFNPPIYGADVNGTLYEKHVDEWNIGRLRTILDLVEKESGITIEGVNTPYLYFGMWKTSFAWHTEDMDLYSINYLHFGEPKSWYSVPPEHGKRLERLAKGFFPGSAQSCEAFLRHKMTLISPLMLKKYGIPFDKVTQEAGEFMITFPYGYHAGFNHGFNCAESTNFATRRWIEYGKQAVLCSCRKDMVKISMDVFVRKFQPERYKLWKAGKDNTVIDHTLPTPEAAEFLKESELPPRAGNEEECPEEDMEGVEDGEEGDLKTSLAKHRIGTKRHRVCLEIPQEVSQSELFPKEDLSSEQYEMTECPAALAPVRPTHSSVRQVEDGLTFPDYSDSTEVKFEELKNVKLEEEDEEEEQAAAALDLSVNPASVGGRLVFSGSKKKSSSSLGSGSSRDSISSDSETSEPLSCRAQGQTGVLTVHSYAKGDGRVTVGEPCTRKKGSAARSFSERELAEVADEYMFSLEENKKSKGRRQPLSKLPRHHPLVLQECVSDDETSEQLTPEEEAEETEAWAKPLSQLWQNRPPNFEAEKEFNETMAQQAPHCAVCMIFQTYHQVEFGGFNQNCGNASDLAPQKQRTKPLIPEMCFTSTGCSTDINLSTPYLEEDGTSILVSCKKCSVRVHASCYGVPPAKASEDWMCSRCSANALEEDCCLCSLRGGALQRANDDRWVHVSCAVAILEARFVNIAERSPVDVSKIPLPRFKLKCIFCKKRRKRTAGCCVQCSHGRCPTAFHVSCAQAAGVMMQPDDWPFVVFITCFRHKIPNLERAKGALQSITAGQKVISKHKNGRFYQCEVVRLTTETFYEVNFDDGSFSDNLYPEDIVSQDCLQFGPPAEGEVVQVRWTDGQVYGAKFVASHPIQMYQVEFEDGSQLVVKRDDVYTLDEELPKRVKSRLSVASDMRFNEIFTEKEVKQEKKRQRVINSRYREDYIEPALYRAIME

The test addresses Lysine-specific demethylase 4A (Homo sapiens) (UniProt O75164). Nature of the test: qHTS Assay for Inhibitors of JMJD2A-Tudor Domain. Also: nearly all actives have a fitted effect of over 50% in size. The settings on record: AlphaScreen JMJD2A-Tudor / H3K4me3 peptide binding; series mostly up to 114 µM. From the text:
JMJD2A is a jumonji-domain-containing lysine demethylase that uses Fe(II) together with 2-OG to effect oxidative demethylation of histones. Methylation is one of many […] modification that affect epigenetic transcription. […] It is proposed that the functions of JmjD2A binding to the histones, is to maintain marks after they are installed and to spread the modifications by […], establishing a self-propagating cycle for rapid methylation over a large area of chromatin. […] Thus, small molecule targeting of the JMJD2A-tudor domain interaction with its target methylhistone mark is expected to enable sophisticated experiments probing the fine regulatory pathways leading to selective demethylation of a given methyllysine locus based on the methylation state of adjacent histone marks. A quantitative high throughput AlphaScreen has been developed to identify small molecule inhibitors based on a protocol published by NCGC and SGC [4].
Although AlphaScreen has significant advantages with its utility in a variety of epigenetic target assays, the primary screening data provided in this deposition should be used with caution due to the prevalence of screening artifacts. The top compound concentration tested was high (>100uM) in this assay, which increases number of actives and potential artifacts. An AlphaScreen counterscreen is highly recommended to be run against any putative actives to eliminate non-specific artifacts. Alternatively, one can use other AlphaScreen assays in PubChem to filter out promiscuous hits.
[1] Lee, J. et al. Distinct binding modes specify the recognition of methylated histone H3K4 and H4K20 by JMJD2A-tudor. Nat Struct Mol Biol. 15(1); 109-11. 2008. PMID: 18084306
[2] Yasgar, et al. Compound Management for Quantitative High-Throughput Screening. JALA. 2008 Apr;13(2):79-89. PMID: 18496600
[3] Inglese, et al. Quantitative high-throughput screening: a titration-based approach that efficiently identifies biological activities in large chemical libraries. Proc Natl Acad Sci. 1;103(31):11473-8. 2006. PMID: 16864780
[4] Quinn et al. A homogeneous method for investigation of methyl-dependent protein-protein interactions in epigenetics. Nucleic Acids Res., 38(2):e11. 2010. PMID: […]
[5] Baell,Holloway. New substructure filters for removal of pan assay interference compounds (PAINS) from screening libraries and for their exclusion in bioassays. J Med Chem. 53(7):2719-40. 2010. PMID: 20131845
NIH Molecular Libraries Probe Production Network [MLPCN]
NIH Chemical Genomics Center [NCGC]
Structural Genomics Consortium (SGC)
To each well of a 1,536w plate, 2ul of JMJD2A-Tudor (final 100nM) and 1ul biotinylated histone peptide methylated at Lys4 [b-H3(1-18)K4me3] (final 50nM) were added in 1x PBS buffer, pH 7.4, containing 0.01% Tween-20, using a nanoliter dispenser. Formation of a protein-peptide complex proceeded at room temperature for 30 min. A Kalypsys pin-tool transferred 23nl of library compound solution in DMSO to each well. Following a 30 min incubation of the protein-peptide complex with compounds at room temperature, a mixture of 40 µg/mL each streptavidin-coated donor and nickel chelate acceptor AlphaScreen beads (final 10 µg/mL) was added in a 1ul dispense for a final volume of 4ul, followed by a brief centrifugation (1000 rpm, 1 min). Plates were incubated protected from the light for 20 min at room temperature. Microplates were then read on an EnVision multilabel plate reader using the 1,536 plate HTS AlphaScreen aperture (excitation time 80 ms, measurement time 240 ms).
For orientation: Quantitative high-throughput screening tests each substance at several concentrations.
For the compound `COc1ccc(N=Cc2c(O)n(C)c(=O)[nH]c2=O)cc1`, the Potency entry was “inactive”.

As to `CN(C)C(=O)Oc1cc(OC(=O)N(C)C)cc(C(O)CNC(C)(C)C)c1` (stereo not given), the Potency entry was “inactive”.

Consider `CCOC(=O)CC(SP1(=S)OCC2(CCCCO2)C(C2CCCCO2)O1)C(=O)OCC` (stereo not given), for which the Potency entry was “inactive”.

With `Cc1ccccc1N1C(=O)NC(=O)/C(=C\c2cc(C)n(C)c2C)C1=O`, the Potency entry was “inactive”.

As to `CCCCC(=O)N/N=C/c1c(O)n(-c2ccccc2)c(=O)[nH]c1=O`, the Potency is 79.4 µM (active).

`Cc1nc2ccccn2c1P(=S)(N1CCCCC1)N1CCCCC1`: the Potency entry is “inactive”.

With `O=C(Cc1ccccc1)N1CCN(C2CCCCCC2)CC1`, the Potency is 79.4 µM (active).

With `CCc1nnc(NS(=O)(=O)c2ccc(N=Cc3c(O)n(-c4ccccc4)c(=O)[nH]c3=O)cc2)s1`, the Potency result is “inactive”.

`COc1ccccc1N=C1SCCCN1C`: the Potency was 56.2 µM (active).

Consider `Cc1ccccc1NC(=O)COC(=O)c1cc(C)n(C2CC2)c1C`, for which the Potency entry was “inactive”.

On to `O=c1[nH]c(=O)n(Cc2ccccc2)c(O)c1/C=N/Nc1c(F)c(F)c(F)c(F)c1F`, for which the Potency entry was “inactive”.

Consider `c1cc2c(cc1CCNC1CCCCCC1)OCO2`, for which the Potency is 3.16 µM (active).

`COC1=C[C@@H]2[C@@H]3Cc4ccc(OC)c(O)c4[C@]2(CCN3C)CC1=O`: the Potency result is “inactive”.

Take `C=CC12CN(C)[C@@H]3C4CO[C@H](C[C@H]41)[C@]1(C(=O)Nc4ccccc41)[C@@H]32` (stereo not given in full): the Potency entry is “inactive”.

For `c1cc2c(cc1C1OCC3C(c4ccc5c(c4)OCO5)OCC13)OCO2` (stereo not given), the Potency entry is “inactive”.

With `COC(=O)C1=C(c2ccc(Cl)c(C(F)(F)F)c2)C[C@@H]2CC[C@H]1N2C(=O)NC(C)C`, the Potency entry is “inactive”.

`Cc1cc(/C=C2/C(=O)NC(=O)N(Cc3ccco3)C2=O)c(C)n1-c1ccc(C(=O)O)cc1`: the Potency result is “inactive”.

Consider `C[C@]12CC[C@H](O)CC1=C([N+](=O)[O-])CC1C2CC[C@@]2(C)C1CC[C@@H]2O` (stereo not given in full), for which the Potency result is “inactive”.

As to `Oc1ccc2c3c1OC1[C@H](O)CC[C@@]4(O)[C@@H](C2)N(CC2CC2)CC[C@]314` (stereo not given in full), the Potency entry is “inactive”.

Consider `CC12CCC3C(CCC4CC(=O)CCC43C)C1CC(=NO)C2=O` (stereo not given), for which the Potency entry was “inactive”.

Consider `O=C1NC(=O)N(Cc2ccco2)C(=O)/C1=C\c1ccc(-c2ccc(F)cc2)o1`, for which the Potency entry was “inactive”.

For the compound `CC[N+](CC)(CC)CCCCCCCCCC[N+](CC)(CC)CC`, the Potency entry is “inactive”.

For the compound `Cc1ccc(Oc2cnn(-c3ccccc3)c(=O)c2Br)cc1`, the Potency entry was “inactive”.

Take `COc1cccc(N2C(=O)NC(=O)/C(=C\c3cn(C)c4ccccc34)C2=O)c1`: the Potency result is “inactive”.

With `NCCc1c[nH]c2ccc(O)cc12`, the Potency result is “inactive”.

`Cc1ccc(N(C)C(=O)Oc2cccc3ccc(C)nc23)cc1`: the Potency result is “inactive”.

For the compound `COc1ccc(Br)cc1CNCCc1cccc(Cl)c1`, the Potency is 22.4 µM (active).

In the case of `CCOc1cc(N2CCOCC2)c(OCC)cc1NC(=O)C1=NN(c2cccc(C)c2)C(=O)CC1`, the Potency is 50.1 µM (active).

`CN(C)c1ccc(/C=C2\CC3C4CC=C5CC(O)CCC5(C)C4CCC3(C)C2=O)cc1` (stereo not given): the Potency entry is “inactive”.

For the compound `CCN(CC)CCOC(=O)c1cc2cc(COC)ccc2o1`, the Potency is 56.2 µM (active).

With `Nc1ccc([N+](=O)[O-])cc1`, the Potency result was “inactive”.

With `O=C(Nc1ccc(Cl)cc1C(=O)c1ccccc1)c1cc(Cl)cc(Cl)c1`, the Potency entry is “inactive”.

Take `O=C(C1CCN(CC2CCCCC2)CC1)N1CCCC1`: the Potency is 50.1 µM (active).

On to `O=C(COC(=O)c1ccccc1)Nc1ccc(Cl)cc1C(=O)c1ccccc1`, for which the Potency result is “inactive”.

Turning to `Cc1cccc(Cn2cccc(C(=O)Nc3ccc4c(c3)OCCO4)c2=O)c1`, the Potency entry is “inactive”.

For `COc1cccc(N2C(=O)NC(=O)/C(=C\c3ccc([N+](=O)[O-])s3)C2=O)c1`, the Potency is 35.5 µM (active).

Regarding `COC1C(O)C(C)OC(OC2CCC3(C=O)C(CCC4C3CCC3(C)C(C5=CC(=O)OC5)CCC43O)C2)C1O` (stereo not given), the Potency result was “inactive”.

With `CNC(=O)O/N=C(\N)Cc1csc2ccc(Cl)cc12`, the Potency result was “inactive”.

Consider `O=C1NC(=O)N(c2ccc(F)cc2)C(=O)/C1=C/c1ccc2c(c1)CCCN2Cc1ccccc1`, for which the Potency result was “inactive”.

`COCCNC(=O)CN1C2CCC1CC(O)(c1cccnc1)C2` (stereo not given): the Potency result was “inactive”.

On to `COCc1cc(OC(=O)N(C)C)nc(-c2ccc(C)c(Cl)c2)n1`, for which the Potency result is “inactive”.

Consider `CN1CCN(C(=S)SCC(=O)Nc2ccc(Cl)cc2C(=O)c2ccccc2)CC1`, for which the Potency is 44.7 µM (active).

Consider `C[C@]12CCC3C(CC[C@H]4[C@H](O)[C@H](O)CC[C@]34C)C1CCC2=O` (stereo not given in full), for which the Potency entry was “inactive”.

As to `CCC(C)(O)C(=O)OC1C(=O)OC2CC3C(C)=CC(=O)C(O)C3(C)C3C4(O)OCC23C1C(C)C4O` (stereo not given), the Potency entry is “inactive”.

As to `CC(=O)OC1C2(CC3N4C(=O)C5(CO)SSC4(CC31O)C(=O)N5C)OC(C)C(C)(C)C2=O` (stereo not given), the Potency result was “inactive”.

`COC(=O)C1=C(c2cccc(OCc3ccccc3)c2)C[C@@H]2CC[C@H]1N2C(=O)NCc1ccc(Br)cc1`: the Potency result is “inactive”.

As for `C=Cn1ccnc1P(=S)(c1cc(N(CC)CC)ns1)c1nccn1C=C`, the Potency entry is “inactive”.

For the compound `Fc1ccc(N2CCN(Cc3ccc4c(c3)OCO4)CC2)cc1`, the Potency was 3.55 µM (active).

With `CCOC(=O)C1(Cc2ccc(Cl)cc2)CCN(C(C)CCn2cccn2)CC1` (stereo not given), the Potency entry is “inactive”.

`CC(=O)C1(O)CCC2C3CCC4=C(Cl)C(=O)CCC4(C)C3CCC21C` (stereo not given): the Potency entry is “inactive”.
